High-throughput results as filed in PubChem BioAssay.
An excerpt weighted towards active compounds, which were near 0.93% of everything screened.
CDC25B CDK2 inh: human CDC25B-CDK2/CyclinA binding inhibition; P30305+P24941; HTRF CDC25B-CDK2/CyclinA binding, anti-His/anti-Flag; hits give high values; z-score (test concentration not listed); hit rate 0.72% among 94,000; in the data active = z-score above about 3.2
TAR Tat displ: HIV-1 TAR-Tat binding disruption. z-score (concentration not given with the values). HIV-1 TAR RNA, Tat peptide displacement FRET; hits give high values. AID 1259389. hit rate 0.6% among 100,000; active = z-score of 3 or more in at least 2 runs
Numbers stand for hits; - = inactive; . = not tested or not shown.

SMILES	CDC25B CDK2 inh	TAR Tat displ
O=c1[nH]cnc2nn(-c3ccccc3)cc12	-	4
Cc1c(C)c(C)c(S(=O)(=O)Nc2cccnc2)c(C)c1C	-	.
Cc1cc(C)c2nc(C)cc(Nc3ccc(N(C)C)cc3)c2c1	-	-
COc1cnc(CSc2nnnn2C)cc1OCC(=O)Nc1ccc(F)cc1	.	-
O=C(CSCc1cc(=O)c2ccccc2[nH]1)Nc1ccccc1Cl	.	-
N#CC1=C2SCN(Cc3ccco3)CN2C(=O)CC1c1ccc(OCc2ccc(Cl)cc2)cc1 (configuration not stated)	-	-
CC1CC(C)CN(c2cc(NCCCC(=O)O)c3c4c(onc24)-c2ccccc2C3=O)C1 (configuration not stated)	3	-
N#CC1=C2SCN(C3CCCCC3)CN2C(=O)CC1c1ccccc1 (configuration not stated)	-	-
COC(=O)c1ccc([C@@H]2Nc3ccc(C(=O)O)cc3[C@@H]3C=CC[C@@H]32)cc1	-	7.4
O=C1c2ccccc2-c2onc3c(N4CCOCC4)cc(Nc4ccccc4)c1c23	-	-
O=C(O)c1ccnc(-c2cc(C(=O)O)ccn2)c1	-	.
CCOC(=O)c1cc(C#N)c(Sc2ccccn2)nc1C(F)(F)F	-	.
C=CCn1c(CSc2nc3sc(C)c(C)c3c(=O)[nH]2)nnc1SC/C=C/c1ccccc1	-	.
CC(=O)NC1=NN(C(C)=O)C(c2ccc(Sc3ccc(C)cc3)o2)S1 (configuration not stated)	-	-
CC(C)c1cc(C(=O)Nc2ccc(F)c(Cl)c2)nn1C1CCS(=O)(=O)C1 (configuration not stated)	-	-
O=C(O)c1cc(-c2cn[nH]c2-c2ccccc2)nc2ccc3ccccc3c12	22	.
COc1ccc(-c2cc(OC(=O)c3cccc(C)c3)c3c(C)oc(C)c3c(=O)c2)cc1OC	-	-
CCc1ccccc1N1CSC2=C(C#N)C(c3ccccc3)CC(=O)N2C1 (configuration not stated)	6.94	-
CC1CCCN(C(=O)Cn2c(=O)oc3cc(S(=O)(=O)N4CCc5ccccc54)ccc32)C1 (configuration not stated)	-	-
CCN(CC)CCCNC(=O)NC1COc2ccc(OC)cc2C1 (configuration not stated)	.	-
O=c1oc(Cc2ccccc2)nc2scc(-c3ccccc3)c12	-	-
NNc1nc2ccccc2[nH]c1=S	5.5	.
CCOc1ccc(Oc2ncnc3sc(C)cc23)cc1	.	-
CCc1ccc(C2Nc3ccc(C(=O)O)cc3C3C=CCC32)cc1 (configuration not stated)	-	.
Cc1c2c(=O)n(-c3nc4ccccc4s3)nc-2cc(O)n1CCc1cnc[nH]1	-	26
SMILES	CDC25B CDK2 inh	TAR Tat displ
Cc1[nH]c(=O)[nH]c(=O)c1S(=O)(=O)Nc1ccc(-c2ccno2)cc1	.	-
O=C(O)CNc1cc(N2CCC(c3ccccc3)CC2)c2noc3c2c1C(=O)c1ccccc1-3	5.1	-
C=CCNC(=O)Nc1ccc2nc3c4ccccc4c4ccccc4c3nc2c1	21	.
CCOC(=O)N1CCc2c(sc3c2C(=O)NC(c2ccc(O)c(OC)c2)N3)C1 (configuration not stated)	-	-
Cc1ccc(N2C(=O)CC(Sc3ccccc3C(=O)O)C2=O)cc1Cl (configuration not stated)	-	.
O=c1c(-c2cc(O)c(O)c(O)c2)coc2cc(O)c(O)c(O)c12	.	26
CC1CC(=O)Nc2cc(S(=O)(=O)NCC3CCN(Cc4ccco4)CC3)ccc2S1 (configuration not stated)	.	-
O=C(O)CNC(=O)CCCCC(=O)NCC(=O)O	10	.
O=C1CC(c2ccco2)Cc2[nH]c(=O)c(-c3nc(-c4ccc(Br)cc4)cs3)cc21 (configuration not stated)	8.2	3.7
CC(C)OCCCNC(=O)c1ccc2c(=O)[nH]c3c(C(=O)NC4CCCC4)sc(=S)n3c2c1	.	-
Cn1c(SCc2ccccc2Cl)nnc1-c1ccc2c(c1)OCCCO2	.	-
CCOC(=O)N1CCc2c(sc3c2C(=O)NC(c2ccc(OC)cc2)N3)C1 (configuration not stated)	16.1	-
CC(=O)N1CCOc2ccc(S(=O)(=O)N3CCC(C(=O)NC4CCCC4)CC3)cc21	.	17
CCOC(=O)N1CCC(NS(=O)(=O)c2ccc3c(c2)CC(C)N3C(=O)C2CC2)CC1 (configuration not stated)	.	-
CC(C)OC(=O)c1ccc(CSc2nc3c(c(=O)[nH]2)CCC3)cc1	-	-
COc1ccc2c(c1)OCC(Cc1ccc(OC)c(OC)c1)C2=O (configuration not stated)	.	14
C#CCn1c2ccccc2c2nc3ccccc3nc21	.	-
CN1C(=O)C(C)(C)c2cc(S(=O)(=O)N3CCCC(C(=O)NCc4ccco4)C3)ccc21 (configuration not stated)	-	-
CCc1ccc(NC(=O)CSc2nc(-c3ccc4c(c3)OCO4)nc3cc(=O)[nH]n23)cc1	.	-
CCOC(=O)c1ccccc1NC(=O)c1cc(Cl)ccc1Cl	-	.
O=C(CSc1ncnc2c1sc1cccc(F)c12)NCCc1ccco1	.	12
CN(CCCNC(=O)c1c2c(nc3ccccc13)C(=O)N(C1CCCCC1)C2)C1CCCCC1	-	-
CC1CCCN(c2cc(NCC(=O)O)c3c4c(onc24)-c2ccccc2C3=O)C1 (configuration not stated)	3	-
COC(=O)c1cc2sccc2n1CC(=O)N(C)c1ccccc1	-	-
CCCCOC(=O)C(C)Oc1ccc2c3c(c(=O)oc2c1C)CCC3 (configuration not stated)	-	.
SMILES	CDC25B CDK2 inh	TAR Tat displ
Cc1ccc(C2CC(=O)N3CN(CCC(C)C)CSC3=C2C#N)cc1 (configuration not stated)	5.2	-
CSc1ccc(NC(=O)NCCN2CCc3ccccc3C2)cc1	13	-
Fc1ccc(CNc2c3c(nc4ncnn24)CCC3)cc1	.	-
CCn1c(SCC(=O)Nc2nnc(C)s2)nnc1-c1cc2ccccc2o1	.	5.1
CC1CCN(CCNc2cc(N(C)C)c3noc4c3c2C(=O)c2ccccc2-4)CC1	-	-
O=C(O)CN1C(=O)/C(=C\c2ccc(-c3cccc4c3C(=O)c3ccccc3C4=O)o2)SC1=S	10	.
O=C(COC(=O)c1ccc2nc3c4ccccc4c4ccccc4c3nc2c1)c1ccccc1	-	.
Cn1c(=O)c2c(-c3ccc(Br)cc3)n(-c3ccc(F)cc3)cc2n(C)c1=O	-	-
COc1cc(O)c2c(c1)C(=O)c1cc(C)cc(O)c1C2=O	.	-
COc1ccc(NC(=O)C(=O)CC(=O)c2ccccc2)cc1	-	.
Cn1c(C(=O)Nc2ccc(Oc3ccccc3)cc2)cc2c(=O)n3ccccc3nc21	.	-
CCC(=O)Nc1nc2c(s1)CC(C(C)(C)C)CC2 (configuration not stated)	-	-
O=C1COc2cc(-c3c(N4CCCC4)c(=O)c3=O)ccc2N1	.	11
O=C(NCc1ccc2c(c1)OCO2)c1cccnc1Oc1ccccc1	-	.
Nc1c(C(=O)Nc2ccccc2Br)sc2nc3c(cc12)CCCCC3	-	.
CN1CCN(c2cc(NCC(=O)O)c3c4c(onc24)-c2ccccc2C3=O)CC1	3.9	-
